TTR transcr act: TTR transcription activators in neuroblastoma reporter cells, primary screen, cell-based, luminescence, SH-SY5Y, TTR promoter Gaussia luciferase; 100% = recombinant luciferase protein wells; activation, % at 16.7 µM; 92,000 tested, 1.3% active; AID 1117267, 2014;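 active = activation above the mean of all tested compounds plus 3 SD, cut at about 9.5% in these data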;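 also: cells exposed to compounds for one day before reading; 0% = median of all test compound wells on the plate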
TTR inh HuH7: TTR promoter reporter inhibitors in hepatoma cells, counter-screen for TTR transcription activator project, cell-based, luminescence, HuH7 hepatoma | HuH7 TTR promoter-Gaussia luciferase reporter | inhibition, % at 16.7 µM | 1,100 tested, 4% active | shares compounds with TTR transcr act;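 active = average inhibition above the solvent-only control wells' mean plus 3 SD, cut at about 15% in these data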;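 also: 0% = cells with DMSO only and 100% = cells with inhibitor control FD; inhibitors lower well luminescence so higher value means more inhibition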
TTR up confirm: TTR transcription activators, retest, confirmation, cell-based, luminescence, SH-SY5Y, triplicate | shares compounds with TTR transcr act | SHSY5Y TTR promoter Gaussia luciferase; 100% = purified Lucia enzyme wells, no cells | activation, % at 16.7 µM | 1,100 tested, under 10 active;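 active = mean activation above a set limit taken from the earlier primary screen, cut at about 11% in these data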;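 also: 0% = DMSO-treated cells and 100% = recombinant Lucia luciferase without cells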
* hit, by the source's call. The full list was thinned out, with hits kept by preference.

How did Cc1cc(NC(=O)C(C)SCC(=O)OC(C)C(=O)Nc2ccc(F)cc2Cl)no1 (centres undefined) do in these assays?
TTR transcr act: 11.6*; TTR inh HuH7: -8.6; TTR up confirm: 0.5

What do the screens show for `CCOC(=O)c1c(C)n(C)c2ccc(OCC(O)CN3CCCCCC3)cc12` (centres undefined)?
TTR transcr act: -1.2

Results for COc1ccc(/C=C/C(=O)OCC(=O)c2ccc3c(c2)NC(=O)CO3)c(OC)c1 ?
TTR transcr act: 0.3

Results for O=C(CN(c1ccc(Cl)c(C(F)(F)F)c1)S(=O)(=O)c1ccccc1)N/N=C/c1cccc2c1OCCO2 ?
TTR transcr act: 10.2*; TTR inh HuH7: 0.3; TTR up confirm: -1.2

What do the screens show for `Cc1ccnc(SCc2cc(=O)c(OC(=O)c3ccc(C#N)cc3)co2)n1`?
TTR transcr act: -0.6

How did COC[C@@H]1CCCN1c1ccc2c(c1)O[C@@H]1CCN(C1)S2(=O)=O do in these assays?
TTR transcr act: 0.9

What do the screens show for `CC(C)Cc1nnc(NC(=O)CCN2C(=O)c3ccccc3C2=O)s1`?
TTR transcr act: -0.5

What do the screens show for `Cc1ccccc1C(C(=O)NCc1ccco1)N(CC1CCCO1)C(=O)Cn1nnc2ccccc21` (centres undefined)?
TTR transcr act: 12.0*; TTR inh HuH7: -4.1; TTR up confirm: -0.9

How did CCCC[C@H]1C2CC(OC(=O)Nc3ccc(C#N)cc3)C(C2)[C@H]2CCCCN21 (some centres undefined) do in these assays?
TTR transcr act: 4.3

Results for COCCN1C(=O)CCC1(C)C(=O)NC(C)(C)C (centres undefined) ?
TTR transcr act: 0.1

How did Cc1ccc(NC(=O)CC2SC(=NC3CCCCC3)NC2=O)cc1 (centres undefined) do in these assays?
TTR transcr act: 0.3

What do the screens show for `CC(C)OC(=O)CSc1nc2ncc(Cl)cc2[nH]1`?
TTR transcr act: 0.4

How did Nc1ncnc2c1ncn2C1OC(CO)C(O)C1O (centres undefined) do in these assays?
TTR transcr act: 3.7

How did Cc1cc(C)cc(S(=O)(=O)N2CCN(c3nc(-c4cccs4)nc4ccccc34)CC2)c1 do in these assays?
TTR transcr act: -1.4

What do the screens show for `COC(=O)[C@@]1(C)[C@H]2C(=O)N(Cc3ccccc3)C(=O)[C@H]2[C@H]2CN=C(SCc3ccccc3)N21`?
TTR transcr act: 1.6

Results for COC(=O)[C@]12C[C@H](CC(=O)NCCc3ccccc3OC)C(=O)N(Cc3ccccc3)C1=C[C@H](COCc1ccccc1)O[C@@H]2C ?
TTR transcr act: 2.1

How did CC(C)CNC(=O)OCc1cn(Cc2ccc(C(F)(F)F)cc2)nn1 do in these assays?
TTR transcr act: 0.6

What do the screens show for `CCOC(=O)c1c(C)n(C)c2ccc(OCC(O)CNC(CC)CO)cc12` (centres undefined)?
TTR transcr act: 13.8*; TTR inh HuH7: -10.4; TTR up confirm: 2.4

What do the screens show for `O=C1CCC[C@H]2C[C@H](NCc3ccc(F)cc3F)CC[C@]23CCCN13`?
TTR transcr act: -0.6

How did CC1(c2nnnn2Cc2ccccc2)CSCC(=O)N1Cc1cccs1 (centres undefined) do in these assays?
TTR transcr act: -0.5

What do the screens show for `O=C(Nc1ccccc1Cl)c1ccc(S(=O)(=O)N2CCOCC2)cc1`?
TTR transcr act: 2.1

What do the screens show for `O=C(Cn1cnc2ccccc2c1=O)c1c[nH]c2ccccc12`?
TTR transcr act: -0.7

What do the screens show for `Cn1nccc1C(=O)Nc1nnc(C2CC2)s1`?
TTR transcr act: -1.0

How did COC(=O)c1cc(-c2cnc(OC)nc2OC)c(=O)n2c1CCC2 do in these assays?
TTR transcr act: 0.4

What do the screens show for `CN1CCN(c2ccc(Cl)cc2NC(=O)/C=C/c2cccc(F)c2)CC1`?
TTR transcr act: -0.6

How did CN(C)Cc1cc2ccccc2c2c1COC2 do in these assays?
TTR transcr act: 12.2*; TTR inh HuH7: -13.5; TTR up confirm: -0.6

What do the screens show for `CCOC(=O)[C@@H]1CSCCS(=O)(=O)N1C(=O)[C@H](Cc1ccccc1)NC(=O)OC(C)(C)C`?
TTR transcr act: 4.3

What do the screens show for `C[C@@H]1[C@@H](c2ccccc2)OC(O)([C@H](Cc2ccccc2)NC(=O)OC(C)(C)C)CN1C` (some centres undefined)?
TTR transcr act: 1.3

Results for COC(=O)[C@]12C[C@H](CC(=O)NCC3CCCCC3)C(=O)N(Cc3cccc4ccccc34)C1=C[C@H](C(C)C)O[C@@H]2C1CC1 ?
TTR transcr act: -0.7

Results for Nc1[nH]c2cc(C(F)(F)F)ccc2c1C(=O)NC1CCCCC1 ?
TTR transcr act: 0.9

What do the screens show for `CC(/C=N/NC(=O)Cn1nccc1C)=C\c1ccc(C(C)C)cc1`?
TTR transcr act: -0.9

Results for CCOC(=O)C1=C(C)NC(C)=C(C(=O)OC)C1c1ccco1 (centres undefined) ?
TTR transcr act: 11.9*; TTR inh HuH7: -22.0; TTR up confirm: 1.6

Results for O=C(Nc1c(F)c(F)c(F)c(F)c1F)OC[C@@H]1CSCCS(=O)(=O)N1 ?
TTR transcr act: -0.9

What do the screens show for `Cc1cc(C)cc(-n2ncc3c2CCCC3NC(=O)c2cc(C)[nH]n2)c1` (centres undefined)?
TTR transcr act: -1.9

How did CCC(=O)Nc1cc(Cl)ccc1N1CCN(C(=O)CC)CC1 do in these assays?
TTR transcr act: 12.0*; TTR inh HuH7: -3.5; TTR up confirm: -0.3

How did COC(=O)c1cc(NC(=O)c2cc(-c3ccc(C(F)(F)F)cc3)oc2C(F)(F)F)ccc1N1CCOCC1 do in these assays?
TTR transcr act: -1.2

How did COc1ccc(Cn2ccc3ccc(-c4ccc5ccn(C(=O)c6ccccc6OC)c5c4)cc32)cc1 do in these assays?
TTR transcr act: -1.5

Results for CC(C)N1CCCCC(NC(=O)c2ccccc2)C1=O (centres undefined) ?
TTR transcr act: 0.9

Results for O=C(Nc1ccccc1)Nc1nc2ncccn2c1-c1ccc(F)c(F)c1 ?
TTR transcr act: -2.3

Results for O=C(OCc1ccc(CSc2nnc(-c3cccc4ccccc34)o2)cc1)c1ccc(F)cc1 ?
TTR transcr act: -0.6

What do the screens show for `CC(C)(C)OC(=O)CNC(=O)c1nc[nH]c1C(=O)N1CCN(c2ccccc2)CC1`?
TTR transcr act: 3.1

What do the screens show for `Cc1cc(C(=O)NCCCN2CCOCC2)n(-c2ccccc2)n1`?
TTR transcr act: 17.5*; TTR inh HuH7: -3.2; TTR up confirm: 0.0

How did COc1ccccc1C(=O)NC1CCCCN(Cc2ccccc2C)C1=O (centres undefined) do in these assays?
TTR transcr act: 0.1

What do the screens show for `CN(C)c1ccc(CC(=O)N2CCCC(c3cc(C(=O)Nc4ccccc4)no3)C2)cc1` (centres undefined)?
TTR transcr act: -0.1

How did O=S1(=O)c2ccc(N3CC[C@@H](O)C3)cc2O[C@@H]2CCN1C2 do in these assays?
TTR transcr act: 0.7

Results for Cc1ccc2nc(SCC(=O)Nc3nonc3C)[nH]c2c1 ?
TTR transcr act: 10.1*; TTR inh HuH7: -8.9; TTR up confirm: -0.8

How did COC(=O)NC1(C(F)(F)F)C(=O)NC(C)=C1C(=O)OC (centres undefined) do in these assays?
TTR transcr act: 18.7*; TTR inh HuH7: -8.5; TTR up confirm: -0.7

What do the screens show for `Nc1ccccc1C(=O)N1O[C@@H]2C=C[C@H]1C2`?
TTR transcr act: 0.1
